# Biological target: CASP8
# Assay: pooled miR-30 sensor sort-seq; sequence = guide strand
# Conditions: shRNA
# Also: reference of the scale not given here.
row,Sequence,sensor-assay potency score (higher = more potent)
1,TAATAGATGATCGACCCTCCGC,-0.463
2,TAGATTTGCTCTACTGTGCAGT,0.44
3,TTTTGCAAAATTGTGATTGTTG,0.0045
4,TTCTTCTGAAATCTGATAGAGC,-0.601
5,TAATGATTTAAAATAATCCAAG,-1.15
6,ATCTGATAGAGCATGACCCTGT,-0.509
7,TTACTTTCAATAACCACCCTGG,0.486
8,TTCTGAAATCTGATAGAGCATG,-1.4

# Biological target: CASQ1
# Assay: as above
# Conditions: shRNA
row,Sequence,sensor-assay potency score (higher = more potent)
1,TTGAGAGTCTCTAAGAACTCGA,-0.0687
2,TAGGACATCAAGCAGAAACTCC,-0.771
3,TACATTAACAAGTGATTGCTGA,0.512
4,TTCTTTGCCACCTTGCTGTCGA,0.0735
5,TCTCTAAGAACTCGAAACCATC,-1.47
6,AACACATTCTTGTAGTTCTTTG,-0.85
7,TTCTTGAACACATTCTTGTAGT,0.249
8,TTGATCACACGGTCCACACCAT,-0.226
9,ATCCTTCTCAGAGTCTACCAGC,-1.1
10,TACTTCTTGAACACATTCTTGT,0.247
11,TTGTCTTCTAGGACTTGGGCTG,-0.338
12,TTGACAATCTCCTCTTCGCTAT,-0.427
13,ATACTTCTTGAACACATTCTTG,-1.25
14,TTGTGAGGCCTTGTCATCCTCG,-0.34
15,TAGCCAATGAGTTTGATCTCAT,-0.312
16,TACAGGATTAGAGAGAGTGGGG,-0.52
17,TAGTTCTTTGCATTGACATTGA,-0.428
18,TTCTCAGAGTCTACCAGCCCGA,-1.38
19,TTCATGGTAGAGGAGTGCCAGC,-1.44
20,TAATGCTCTGAGTCTTTGCTCT,-0.39
21,TTGTAATGCTCTGAGTCTTTGC,-1.04
22,TTCACCTTCAATCAATTCCACA,-1.32
23,ATGCTCTGAGTCTTTGCTCTTG,-1.26
